Reference: PubChem BioAssay AID1117361 (Southern Research Institute, 2015)
In all, about 3,600 compounds went through this assay and about 900 (25%) were called active. These entries were drawn from the full list. Potency and affinity values are given separately. Values without a mark were called inactive. No rule for the calls is given here.

Target: Protein Tat (Human immunodeficiency virus type 1 group M subtype B (isolate HXB2)) (UniProt P04608)
Assay: HIV-1 Tat–TAR interaction blockers – biochemical, fluorescence polarization, FAM-labeled TAR RNA, counter-screen for Vif-APOBEC3G degradation inhibitor project, dose response (AID 1117361)
Settings: Tat-TAR RNA binding; series mostly up to 100 µM; inhibition: at the top concentration

Row | Structure (SMILES) | inhibition [%] | outcome
1 | Nc1nc(Nc2ccccc2)sc1C(=O)c1ccccc1 | 9.07 | 
2 | COCCN(Cc1cc2ccccc2[nH]c1=O)C(=O)c1ccccc1OC | 4.77 | 
3 | CCc1ccc2c(c1)cc(C)c1nnc(SCC(=O)Nc3cc(OC)c(OC)cc3C(=O)O)n12 |  | inactive
4 | C=CCOc1ccc(Br)cc1/C=N/O | 11.5 | 
5 | Cc1cccc(C)c1NC(=O)CS(=O)CC(=O)NC1CCN(Cc2ccccc2)CC1 (centres undefined) |  | inactive [at 50 µM]
6 | CCOC(=O)c1ccc(-n2ncc(C(=O)OCC)c2N)cc1 |  | inactive
7 | CCOC(=O)CC(=O)CSc1ncc(C(=O)OCC)c(N)n1 |  | inactive
8 | COc1ccc2cc(C3(C)NC(=O)N(CC(=O)Nc4c(C)n(C)n(-c5ccccc5)c4=O)C3=O)ccc2c1 (centres undefined) | 11.6 | 
9 | O=S(=O)(/C=C/c1ccccc1)N1CCN(c2ccc(F)cc2)CC1 | 4.09 | 
10 | CC(=O)Nc1cccc(C(=O)NC(C)c2ccc(S(N)(=O)=O)cc2)c1 (centres undefined) | 13.5 | 
11 | CCCN(CCC)CCCNc1ccc2nnc(-c3ccc(F)cc3)n2n1 | 25 | 
12 | CCOC(=O)C1CCN(C(=O)c2ccc(OC)cc2OC)CC1 |  | inactive
13 | CCOC(=O)C1CCN(C(=O)C2CCN(S(=O)(=O)c3cc(Cl)ccc3Cl)CC2)CC1 | 2.03 | 
14 | CCC1SC2=NC(C)=C(C(=O)OC)C(c3ccc(C(=O)OC)cc3)N2C1=O (centres undefined) | 2.05 | 
15 | CCOC(=O)c1ccc(N2C(=O)c3n[nH]c(C)c3C2c2ccc(OC)cc2OC)cc1 (centres undefined) |  | inactive
16 | CC1=NN(C(=O)c2csc(C)c2)C(O)(C(F)(F)F)C1 (centres undefined) |  | inactive
17 | CCCC(=O)Nc1cccc(-c2nc3ccccc3o2)c1 | 4.73 | 
18 | Brc1ccccc1Cn1c(-c2cncs2)nc2ccccc21 |  | inactive
19 | O=C(CNS(=O)(=O)c1ccc2ccccc2c1)Nc1ccc(F)c(F)c1F | 21.4 | 
20 | CC(C)(C)CN1CCNC(=O)C1CC(=O)NCCc1ccccc1C(F)(F)F (centres undefined) |  | inactive
21 | COc1cccc(CN2CCNC(=O)C2CC(=O)NCCn2nc(C)cc2C)c1OC (centres undefined) | 27.2 | 
22 | O=C(CSc1ccccc1)N1CCN(c2ccccc2)CC1 | 2.05 | 
23 | Cc1nc2nc(C)c(CCC(=O)N3CCN(c4ccccc4)CC3)c(C)n2n1 | 16.4 | 

Row | Structure (SMILES) | inhibition [%] | outcome
24 | C(=N\Nc1nncn1/N=C/c1ccco1)/c1ccco1 |  | inactive
25 | COc1cccc(/C=N/n2c(-c3cc(C)[nH]n3)n[nH]c2=S)c1 |  | inactive
26 | Cc1nc2scc(-c3ccccc3)c2c(=O)n1/N=C/c1ccco1 | 0.68 | 
27 | Cn1ccnc1SCC(=O)c1ccc(Br)cc1 |  | inactive
28 | CCO[C@H]1OC(C(=O)NCc2ccccc2)=C[C@@H](c2coc3ccccc3c2=O)[C@@H]1CCCO |  | inactive
29 | C/C(N)=C(/C#N)C(=O)COC(=O)CCSc1ccccc1 | 4.05 | 
30 | CCN(CC)Cc1cc(Nc2c3ccccc3nc3c4ccccc4n(C)c23)cc(CN(CC)CC)c1O |  | inactive
31 | Clc1ccc(-n2ncc3c(NCc4ccccn4)ncnc32)cc1 |  | inactive
32 | COc1ccccc1C(C#N)N1N=C(C)CC1(C)C (centres undefined) |  | inactive
33 | CSc1nc2ccc3nc(NC(=O)c4ccccc4)sc3c2s1 | 8.11 | 
34 | CCOc1ccc(C(=O)NC(=S)Nc2ccc(N3CCC(C)CC3)cc2)cc1[N+](=O)[O-] | 10.7 | 
35 | CCCCN(C(=O)c1ccccc1OCc1ccc(F)cc1)c1c(N)n(CC(C)C)c(=O)[nH]c1=O | 5.68 | 
36 | CC(C)c1ccc(SCc2noc(C(=O)NCC3CCCO3)c2C(=O)O)cc1 (centres undefined) |  | inactive
37 | CCN1C(=O)/C(=C/N2CC(C)CC(C)C2)SC1=S (centres undefined) |  | inactive
38 | Cc1ccccc1N1C(=O)C2ON(c3ccccc3)C(c3cccnc3)C2C1=O (centres undefined) | 26.6 | 
39 | CC1=CCC(/C=N\Nc2nnc3c(n2)[nH]c2ccccc23)CC1 (centres undefined) | 10.9 | 
40 | CCOC(=O)c1nc2sc(C)c(C)c2c(=O)[nH]1 |  | inactive
41 | CCN1C(=O)c2ccccc2S(=O)c2ccc(C(=O)N3CCCC3)cc21 (centres undefined) |  | inactive
42 | Cc1cccc(N2CCN(CC(=O)NCC3CCCCC3)CC2)c1C |  | inactive
43 | Nc1nc(-c2ccc(F)cc2)cc(C(F)(F)F)n1 | 4.05 | 
44 | O=C(CN1C(=O)c2ccccc2C1=O)OC(C(=O)c1ccc(Cl)cc1)c1ccccc1 (centres undefined) | 1.36 | 
45 | COc1ccc(NC(=O)c2ccccc2NC(=O)CSc2ccc(Cl)cc2)cc1 | 13.5 | 
46 | Cc1cc(NC(=O)c2ccccc2F)n(-c2nc3ccccc3[nH]2)n1 | 2.05 | 

Row | Structure (SMILES) | inhibition [%] | outcome
47 | CC(C)(C)NC(=O)NC(=O)COc1ccccc1C#N | 4.73 | 
48 | CC1CN(C(=O)N[C@@H](Cc2ccccc2)C(=O)O)CC(C)O1 (some centres undefined) |  | inactive
49 | Cc1ccc(CC(NC(=O)c2ccccc2)C(=O)NC(C)C(=O)O)cc1 (centres undefined) | 5.41 | 
50 | O=C(CSc1nc2ccccc2c(=O)n1NC(=O)Cc1ccccc1)NCc1ccccc1 | 1.36 | 
51 | C=C(Br)Cn1c(CC)nc2ccccc21 |  | inactive
52 | COC(=O)Cc1cc(=O)n2[nH]c(C)cc2n1 | 19.8 | 
53 | CCOC(=O)Cc1csc(N/N=C\c2cccc(Br)c2)n1 | 2.03 | 
54 | CC(=O)N1CCc2cc(S(=O)(=O)NCCC(=O)Nc3cc(C)cc(C)c3)ccc21 |  | inactive
55 | Oc1ccccc1-c1cc(C(F)(F)C(F)F)[nH]n1 |  | inactive
56 | OC(CN1CCN(c2ccccc2)CC1)c1ccc2c(c1)CCN2 (centres undefined) | 18.2 | 
57 | CCc1ccc(-c2nc(SCC(=O)c3c(N)n(C4CC4)c(=O)[nH]c3=O)n[nH]2)cc1 |  | inactive
58 | COc1ccc(CC(=O)OCC(=O)NCc2ccco2)cc1OC |  | inactive
59 | O=C(COC(=O)Cc1ccc(Cl)cc1)NCc1ccco1 | 17.7 | 
60 | COc1cc(C(=O)Nc2ccc(N3CCCS3(=O)=O)cc2)c([N+](=O)[O-])cc1OC | 3.67 | 
61 | Cc1cc(O)c(-c2n[nH]c3c2C(c2cccc(O)c2)N(Cc2cccnc2)C3=O)cc1Cl (centres undefined) |  | inactive
62 | N#Cc1c(NC(=O)CSc2nnnn2C2CCCCC2)sc2c1CCCC2 |  | inactive
63 | CCCn1c2ccccc2c2nnc(SC(CC)C(=O)Nc3sc4c(c3C#N)CCCC4)nc21 (centres undefined) | 8.87 | 
64 | CCCC(C)NC(=O)CSCc1ccc(OC)cc1 (centres undefined) |  | inactive
65 | CCNc1nc(NCC)nc(OCCNS(=O)(=O)c2cc(C)ccc2C)n1 | 2.7 | 
66 | COc1ccccc1C=NC(CO)C(O)c1ccc([N+](=O)[O-])cc1 (centres undefined) | 7.43 | 
67 | O=C(NCN1C(=O)C2C3C=CC(C3)C2C1=O)OC1CCCCC1 (centres undefined) |  | inactive
68 | Cc1c(NC(=O)NCCN2C(=O)C3C4C=CC(C4)C3C2=O)c(=O)n(-c2ccccc2)n1C (centres undefined) | 4.05 | 
69 | C=CCc1c(C)nc2c(C(=O)O)cnn2c1C | 4.34 | 
